Results on 38 molecules are retold here after PubChem BioAssay (NCATS).

Structures are written as SMILES. Inconclusive results are not listed. A call without a number means that no potency is given here. Calls of active or inactive are those of the source. Unless noted, calls come from the whole dose curve; as a rule, active = well fitted curve in the direction sought with a large enough effect; inconclusive = small, poorly fitted or top-dose-only effect, or another doubt; inactive = no such curve, though single readings can be large; an effect the other way counts as inactive or inconclusive.

Parathyroid hormone/parathyroid hormone-related peptide receptor (Homo sapiens), sequence (Q03431 whole entry, looked up): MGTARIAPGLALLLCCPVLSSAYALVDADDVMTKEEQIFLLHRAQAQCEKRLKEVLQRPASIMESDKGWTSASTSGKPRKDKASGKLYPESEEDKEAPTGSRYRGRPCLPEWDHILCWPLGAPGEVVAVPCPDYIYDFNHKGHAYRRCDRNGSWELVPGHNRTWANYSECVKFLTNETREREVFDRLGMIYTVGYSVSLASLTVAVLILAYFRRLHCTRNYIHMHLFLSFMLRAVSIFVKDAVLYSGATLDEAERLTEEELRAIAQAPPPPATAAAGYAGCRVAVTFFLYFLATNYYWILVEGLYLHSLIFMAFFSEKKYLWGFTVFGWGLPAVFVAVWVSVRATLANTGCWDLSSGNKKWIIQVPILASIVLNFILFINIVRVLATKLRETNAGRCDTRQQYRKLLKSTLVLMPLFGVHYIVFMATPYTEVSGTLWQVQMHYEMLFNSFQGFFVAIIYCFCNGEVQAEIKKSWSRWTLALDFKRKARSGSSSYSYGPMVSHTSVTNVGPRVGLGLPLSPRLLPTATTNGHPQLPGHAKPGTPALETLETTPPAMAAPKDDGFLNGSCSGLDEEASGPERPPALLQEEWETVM

For one test, the target named is T1, Tyrosine-protein phosphatase non-receptor type substrate 1 (Homo sapiens) + Leukocyte surface antigen CD47 (Homo sapiens) (UniProt P78324+Q08722). As to the kind of experiment: CD47-SIRPalpha protein protein interaction - LANCE assay qHTS validation (AID 1347057; active = well fitted curve in the direction sought with a large enough effect in the signal ratio, with a control signal flat, not every such curve was filed as active; the % refers to the signal ratio; note: potency is the fitted concentration of half-maximal effect). Particulars: Recombinant CD47-His / biotin-SIRPalpha, TR-FRET ratio; series mostly up to 38.3 µM. In outline: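 First, His-tagged CD47 and Eu-labelled anti-His antibody met the compound for 30 min; next, site-specifically biotinylated SIRPalpha was added for 30 min; finally streptavidin-APC was added before reading the TR-FRET ratio.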
T1 sequence (P78324 whole entry, looked up): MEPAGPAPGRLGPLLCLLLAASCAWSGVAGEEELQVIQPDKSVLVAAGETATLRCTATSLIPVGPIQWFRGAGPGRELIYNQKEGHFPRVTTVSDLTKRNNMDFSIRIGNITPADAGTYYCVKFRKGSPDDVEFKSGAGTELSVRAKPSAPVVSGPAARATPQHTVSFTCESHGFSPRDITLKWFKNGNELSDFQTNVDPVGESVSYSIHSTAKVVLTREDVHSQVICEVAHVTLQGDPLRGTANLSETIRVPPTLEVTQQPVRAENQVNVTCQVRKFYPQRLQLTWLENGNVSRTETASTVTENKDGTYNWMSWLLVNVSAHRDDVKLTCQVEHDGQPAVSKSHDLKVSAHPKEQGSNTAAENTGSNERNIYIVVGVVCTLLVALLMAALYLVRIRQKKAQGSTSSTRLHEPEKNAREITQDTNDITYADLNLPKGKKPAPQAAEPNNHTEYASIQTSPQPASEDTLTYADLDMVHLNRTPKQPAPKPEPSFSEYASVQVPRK
T1 sequence (Q08722 whole entry, looked up): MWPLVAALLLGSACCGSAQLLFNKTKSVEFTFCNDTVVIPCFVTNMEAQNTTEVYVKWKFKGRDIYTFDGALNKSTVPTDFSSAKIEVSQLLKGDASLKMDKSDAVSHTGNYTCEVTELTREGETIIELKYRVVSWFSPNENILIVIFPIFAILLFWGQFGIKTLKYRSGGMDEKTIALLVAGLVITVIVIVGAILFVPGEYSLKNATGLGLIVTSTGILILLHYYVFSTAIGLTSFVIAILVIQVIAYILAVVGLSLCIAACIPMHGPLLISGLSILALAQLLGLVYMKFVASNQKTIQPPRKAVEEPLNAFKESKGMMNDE
On the technique in general: In TR-FRET formats the signal depends on donor and acceptor labels being close together.
On to `NC(C(=O)O)c1cc(=O)[nH]o1` (stereo not drawn), for which the Potency entry was “inactive”. For the molecule `O=C1C=CC(=O)C=C1`, the Potency entry was “inactive”.

On to `CC(=O)c1c(O)c(C)c(O)c(Cc2c(O)c3c(c(C(=O)/C=C/c4ccccc4)c2O)OC(C)(C)C=C3)c1O`, for which the Potency result is “inactive”. Still for that read-out and setting: to `CC(N)[C@H](O)c1ccc(O)c(O)c1` (stereo partly drawn) belongs “inactive”; to `CCOC(=O)c1ncn2c1[C@@H]1CCCN1C(=O)c1cc(OC)ccc1-2`, “inactive”. Take `COc1ccc2c(c1)C13CCCCC1C(C2)N(C)CC3` (stereo not drawn): the Potency result was “inactive”. For `c1ccc2c(N3CCNCC3)cccc2c1`, the Potency entry is “inactive”. With `Cc1o[nH]c(=O)c1CC(N)C(=O)O` (stereo not drawn), the Potency result is “inactive”.

Take `NC(Cc1cc(O)c(O)cc1O)C(=O)O` (stereo not drawn): the Potency was 13.1 µM (active). In the case of `NCC(O)c1cc(O)c(O)cc1F` (stereo not drawn), the Potency entry was “inactive”. Consider `CN(N=O)c1cc(O)ccc1O`, for which the Potency result is “inactive”. The same measure, in the same setting: to `N#CCCN` belongs “inactive”; to `Cc1c2ccncc2c(C)c2c1[nH]c1ccccc12`, “inactive”; to `NC(=O)c1cc(N2CC2)c([N+](=O)[O-])cc1[N+](=O)[O-]`, “inactive”.

Turning to `NC(N)=Nc1ccc2[nH]c3c(c2c1)C[C@@]1(O)[C@H]2Cc4ccc(O)c5c4[C@@]1(CCN2CC1CC1)[C@H]3O5`, the Potency entry is “inactive”. On to `NNC(=O)c1ccc(O)cc1`, for which the Potency result was “inactive”. Still for that read-out and setting: to `CC(C)(C)c1o[nH]c(=O)c1CC(N)C(=O)O` (stereo not drawn) belongs “inactive”; to `OC1CCCCC1N1CCC(c2ccccc2)CC1` (stereo not drawn), “inactive”. In the case of `CN(N=O)c1ccc(O)c(O)c1`, the Potency is 18.5 µM (active). As to `COc1ccc(CNC(=O)/C=C/c2ccc3[nH]cc(CCN(C)C)c3c2)cc1`, the Potency result was “inactive”. As to `CC(C)NP(=O)(NC(C)C)OP(=O)(NC(C)C)NC(C)C`, the Potency result was “inactive”.

As to `NCCc1ccc(S(=O)(=O)F)cc1`, the Potency entry is “inactive”. The same measure, in the same setting: the value for `COc1ccc2[nH]c3c(c2c1)CCNC3` was “inactive”. Same read-out and setting: the value for `N[C@@H](Cn1oc(=O)[nH]c1=O)C(=O)O` was “inactive”; that for `C[C@@H]1O[C@@H](O[C@H]2C[C@@H](O)[C@]3(CO)[C@@H]4C(CC[C@]3(O)C2)[C@@]2(O)CC[C@H]([C@@H]3COC(=O)C3)[C@@]2(C)C[C@H]4O)[C@H](O)[C@H](O)[C@H]1O` (stereo partly drawn) was “inactive”; that for `C=CCN1CCC23c4c5ccc(O)c4O[C@H]2C(=O)CC[C@@]3(O)C1C5` (stereo partly drawn) was “inactive”. Consider `CCCn1c(=O)c2[nH]c(C3CCCC3)nc2n(CCCOC(=O)c2ccc(S(=O)(=O)F)cc2)c1=O`, for which the Potency result was “inactive”. As for `O=[N+]([O-])/C=C/c1ccc2c(c1)OCO2`, the Potency entry was “inactive”.

The next test has as its target T1, Tyrosine-protein phosphatase non-receptor type substrate 1 (Homo sapiens) + Leukocyte surface antigen CD47 (Homo sapiens). Nature of the test: CD47-SIRPalpha protein protein interaction - Alpha assay qHTS validation (AID 1347059).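 Note: bead proximity luminescence from CD47 binding SIRPalpha after compound preincubation with SIRPalpha.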 Note: potency is the fitted concentration of half-maximal effect. Particulars: AlphaScreen CD47-His/biotin-SIRPalpha binding, LOPAC; series mostly up to 38.3 µM. In outline: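 Biotinylated Avi-tagged SIRPalpha (25 nM) preincubated 30 min with compound, then His-tagged CD47 (12.5 nM) added 30 min; AlphaScreen with Ni-NTA acceptor and streptavidin donor beads. PBS pH 7.4, 0.05% IGEPAL, room temperature; 7-point titrations.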
For orientation: Quantitative high-throughput screening tests each substance at several concentrations.
As for `NC(C(=O)O)c1cc(=O)[nH]o1` (stereo not drawn), the Potency result is “inactive”. Take `CCCN1CCc2cccc3c2[C@H]1Cc1ccc(O)c(O)c1-3`: the Potency entry is “inactive”. With `O=C1C=CC(=O)C=C1`, the Potency result is “inactive”. In the case of `CC(=O)c1c(O)c(C)c(O)c(Cc2c(O)c3c(c(C(=O)/C=C/c4ccccc4)c2O)OC(C)(C)C=C3)c1O`, the Potency was 16.5 µM (active). Regarding `CC(N)[C@H](O)c1ccc(O)c(O)c1` (stereo partly drawn), the Potency result was “inactive”. For the molecule `CCOC(=O)c1ncn2c1[C@@H]1CCCN1C(=O)c1cc(OC)ccc1-2`, the Potency entry is “inactive”.

Turning to `COc1ccc2c(c1)C13CCCCC1C(C2)N(C)CC3` (stereo not drawn), the Potency entry was “inactive”.

Regarding `NC(=O)CI`, the Potency entry is “inactive”.

`c1ccc2c(N3CCNCC3)cccc2c1`: the Potency result was “inactive”.

As to `Cc1o[nH]c(=O)c1CC(N)C(=O)O` (stereo not drawn), the Potency result is “inactive”. For the molecule `NC(Cc1cc(O)c(O)cc1O)C(=O)O` (stereo not drawn), the Potency was 0.927 µM (active). Same read-out and setting: to `NCC(O)c1cc(O)c(O)cc1F` (stereo not drawn) belongs “inactive”. With `C[N+](C)(C)CC#CCN1CCCC1=O`, the Potency result was “inactive”. On the same count and under the same terms, to `N#CCCN` belongs “inactive”. As for `Cc1c2ccncc2c(C)c2c1[nH]c1ccccc12`, the Potency entry was “inactive”.

`NC(N)=Nc1ccc2[nH]c3c(c2c1)C[C@@]1(O)[C@H]2Cc4ccc(O)c5c4[C@@]1(CCN2CC1CC1)[C@H]3O5`: the Potency result is “inactive”. Still for that read-out and setting: the value for `CCCN1CCc2cc(O)cc3c2[C@H]1Cc1ccc(O)c(O)c1-3` was “inactive”. `NNC(=O)c1ccc(O)cc1`: the Potency entry is “inactive”. As for `CN1CCc2cc(O)cc3c2[C@H]1Cc1ccc(O)c(O)c1-3`, the Potency result was “inactive”. Consider `CC(C)(C)c1o[nH]c(=O)c1CC(N)C(=O)O` (stereo not drawn), for which the Potency result is “inactive”.

For `OC1CCCCC1N1CCC(c2ccccc2)CC1` (stereo not drawn), the Potency entry is “inactive”.

As to `C[N+]1(C)CCN(c2ccccc2)CC1`, the Potency entry was “inactive”. Consider `C[N+]1(C)C2CCC1CC(OC(=O)c1c[nH]c3ccccc13)C2` (stereo not drawn), for which the Potency entry is “inactive”. With `COc1ccc(CNC(=O)/C=C/c2ccc3[nH]cc(CCN(C)C)c3c2)cc1`, the Potency entry was “inactive”.

Regarding `CC(C)NP(=O)(NC(C)C)OP(=O)(NC(C)C)NC(C)C`, the Potency entry was “inactive”. As to `NCCc1ccc(S(=O)(=O)F)cc1`, the Potency result was “inactive”. As to `N[C@@H](Cn1oc(=O)[nH]c1=O)C(=O)O`, the Potency result is “inactive”. For the molecule `C[C@@H]1O[C@@H](O[C@H]2C[C@@H](O)[C@]3(CO)[C@@H]4C(CC[C@]3(O)C2)[C@@]2(O)CC[C@H]([C@@H]3COC(=O)C3)[C@@]2(C)C[C@H]4O)[C@H](O)[C@H](O)[C@H]1O` (stereo partly drawn), the Potency entry is “inactive”.

With `C=CCN1CCC23c4c5ccc(O)c4O[C@H]2C(=O)CC[C@@]3(O)C1C5` (stereo partly drawn), the Potency result is “inactive”. On the same count and under the same terms, the value for `CCCn1c(=O)c2[nH]c(C3CCCC3)nc2n(CCCOC(=O)c2ccc(S(=O)(=O)F)cc2)c1=O` was “inactive”. Consider `O=[N+]([O-])/C=C/c1ccc2c(c1)OCO2`, for which the Potency result was “inactive”.

In the next test the target is Parathyroid hormone/parathyroid hormone-related peptide receptor (Homo sapiens) (UniProt Q03431). As to the kind of experiment: qHTS for PTHR1 Agonists: Optimization Screen against the NCGC LOPAC library (AID 1347079).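 Note: GloSensor cAMP luminescence in HEK-293 GP2 cells expressing human PTHR1 with IBMX.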 Particulars: HEK293 GP2 PTHR1 GloSensor cAMP luminescence, 1 h; series mostly up to 57.1 µM. The method, boiled down:
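Agonist readout: GloSensor cAMP luminescence, read after 15 min at room temperature. HEK-293-derived GP2 line carries PTHR1; compounds tested as a titration for 1 hr at 37C in presence of IBMX. M-PTH (1-15) served as control.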
For `NC(Cc1ccc(N(CCCl)CCCl)cc1)C(=O)O` (stereo not drawn), the Potency result is “inactive”.

Consider `O=C1C=CC(=O)C=C1`, for which the Potency entry is “inactive”. `CC(N)[C@H](O)c1ccc(O)c(O)c1` (stereo partly drawn): the Potency entry was “inactive”.

In the case of `COc1ccc2c(c1)/C(=C/c1cnc[nH]1)C(=O)N2`, the Potency entry is “inactive”. Same read-out and setting: to `NC(=O)CI` belongs “inactive”; to `Cc1o[nH]c(=O)c1CC(N)C(=O)O` (stereo not drawn), “inactive”; to `C/C(O)=C(\C#N)C(=O)Nc1cc(Br)ccc1Br`, “inactive”. On the same count and under the same terms, to `C[N+](C)(C)CC#CCN1CCCC1=O` belongs “inactive”. For the molecule `Cc1c2ccncc2c(C)c2c1[nH]c1ccccc12`, the Potency entry was “inactive”. On the same count and under the same terms, to `CN1CCc2cc(O)cc3c2[C@H]1Cc1ccc(O)c(O)c1-3` belongs “inactive”; to `OC1CCCCC1N1CCC(c2ccccc2)CC1` (stereo not drawn), “inactive”; to `C[N+]1(C)CCN(c2ccccc2)CC1`, “inactive”. For the molecule `CN(N=O)c1ccc(O)c(O)c1`, the Potency result is “inactive”. For the molecule `COc1ccc2[nH]c3c(c2c1)CCNC3`, the Potency result is “inactive”.
